This is a sample that favours compounds with a hit; in the whole collection about 2.9% have one here.
FBA Mtb inh – inhibitors of M. tuberculosis fructose-bisphosphate aldolase; P9WQA3; purified M. tuberculosis FBA, fluorescence read-out; inhibition, % at 1 µM; 2.3% of 360,000 active; AID 588726; in the data active = inhibition above about 27%
Target sequence (P9WQA3 whole entry, looked up): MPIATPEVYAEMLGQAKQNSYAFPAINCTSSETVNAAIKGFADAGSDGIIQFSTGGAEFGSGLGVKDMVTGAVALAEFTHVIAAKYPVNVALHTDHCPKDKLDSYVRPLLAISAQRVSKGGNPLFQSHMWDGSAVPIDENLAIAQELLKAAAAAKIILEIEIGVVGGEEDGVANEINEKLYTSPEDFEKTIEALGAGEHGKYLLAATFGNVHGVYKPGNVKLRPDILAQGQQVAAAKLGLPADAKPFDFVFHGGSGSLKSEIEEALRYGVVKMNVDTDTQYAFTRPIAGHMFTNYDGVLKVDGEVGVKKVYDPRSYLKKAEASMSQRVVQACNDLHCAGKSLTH
GDH-TPI counter – inhibits GDH-TPI coupling enzymes, artifact for Mtb FBA screen | 1.2% of 360,000 active | inhibition, % at 4.8 µM | GDH-TPI coupled enzyme counterscreen, NADH absorbance; in the data active = inhibition above about 30%
Mtb hypoxia rep – inhibitors of hypoxia-regulated fluorescent reporter in Mycobacterium tuberculosis; 0.1% of 300,000 active; fluorescence inhibition, % (no concentration beside the values); M. tuberculosis hypoxia-regulated fluorescent reporter, fluorescence; in the data active = fluorescence inhibition mostly above about 23%, no sharp cut-off; inactive = mostly below about 17%
Mtb BioA inh – BioA (M. tuberculosis) enzyme inhibition. purified M. tuberculosis BioA enzyme, plate reader. inhibition, % at 9.99 µM. 0.096% of 360,000 active. AID 602481; in the data active = inhibition above about 40%
FadD28 binding – M. tuberculosis FadD28 bisubstrate binding inhibition; AID 588549; 0.22% of 360,000 active; inhibition, % at 12.5 µM; FadD28 bisubstrate probe binding, fluorescence polarization; in the data active = inhibition above about 8.5%, passing the limit was not always enough
Of the large screens only hits and unclear results are named; the others gave an inactive call.

O=C(C[C@H]1C=C[C@@H](NS(=O)(=O)c2ccc(F)cc2)[C@H](CO)O1)NC1CCC1	none (no result: FBA Mtb inh, GDH-TPI counter, Mtb hypoxia rep, FadD28 binding)
Oc1ccc(/C=N/N=C/c2ccc(O)cc2)cc1	GDH-TPI counter 31.2 (no result: Mtb hypoxia rep, Mtb BioA inh)
CC(C)(C)NC(=O)C=Cc1cccc(C(F)(F)F)c1	none (no result: FBA Mtb inh, GDH-TPI counter, Mtb BioA inh, FadD28 binding)
CCN(C[C@@H]1N[C@@H](CO)[C@H]1c1ccc(-c2cccc(F)c2)cc1)C(=O)CN(C)C	none (no result: FBA Mtb inh, GDH-TPI counter, Mtb hypoxia rep, FadD28 binding)
CC(C)CC(=O)Nc1ccc(-c2cn3cccnc3n2)cc1	FBA Mtb inh active (no result: Mtb BioA inh)
O=C(O)c1ccc(NN=C/C=C/c2ccccc2[N+](=O)[O-])cc1	none (no result: FBA Mtb inh, GDH-TPI counter, Mtb BioA inh, FadD28 binding)
CCN(CC)S(=O)(=O)c1cccc(-c2cn3cccnc3n2)c1	FBA Mtb inh 181
CC(=O)c1ccc(Nc2c3c(nc4ccccc24)CCCC3)cc1	GDH-TPI counter 37.4 (no result: Mtb BioA inh)
COC(=O)c1cnn(-c2ccc(F)cc2F)c1/C=N/NC(N)=S	GDH-TPI counter 36.0 (no result: Mtb hypoxia rep)
COc1ccc(OC)c(-c2cc(-c3cccnc3)nc(N)c2C#N)c1	none (no result: Mtb hypoxia rep)
CCCOc1cccc(-c2nnc(NC(=O)c3ccco3)s2)c1	GDH-TPI counter 49.1
O=C(O)c1ccc(N/N=C/c2ccncc2)cc1	GDH-TPI counter 31.6 (no result: Mtb hypoxia rep, Mtb BioA inh)
C/C=C(\C)c1nnc(NC(=O)c2ccco2)s1	GDH-TPI counter 33.2
O=C(O)c1ccc(NN=Cc2ccc(OC(=O)c3cccc(Cl)c3)cc2)cc1	none (no result: FBA Mtb inh, GDH-TPI counter, Mtb BioA inh, FadD28 binding)
O=c1[nH]ncc(N/N=C\c2ccncc2)c1Cl	GDH-TPI counter 43.6 (no result: Mtb hypoxia rep)
CCc1cccc2c(C(=O)CSc3nncn3-c3ccc(OC)cc3)c[nH]c12	FadD28 binding 13.7 (no result: Mtb BioA inh)
COc1ccc(S(=O)(=O)NC(N)=NCCc2ccccc2OC)cc1	FBA Mtb inh 190.7
O=c1ccc2cc(O[C@@H]3O[C@H](CO)[C@@H](O)[C@H](O)[C@H]3O)c(O)cc2o1	FBA Mtb inh active (no result: Mtb hypoxia rep)
COc1ccc(C2C3C(=O)N(C(C)(C)C)C(=O)C3[C@]3(C)C(=O)N(c4ccc(C(F)(F)F)cc4)C(=O)N23)cc1 (stereo not given in full)	none (no result: FBA Mtb inh, GDH-TPI counter, Mtb BioA inh, FadD28 binding)
O=C(C[C@H]1CC[C@@H](NC(=O)Nc2ccc(C(F)(F)F)cc2)[C@@H](CO)O1)NCc1cc(F)cc(F)c1	none (no result: FBA Mtb inh, GDH-TPI counter, Mtb hypoxia rep, FadD28 binding)
CCCCCCCCCCCCCCCC[n+]1cccc(C(=O)N(CC)CC)c1	FadD28 binding 13.7
Cc1c(OCC(=O)N2CCC(C(N)=O)CC2)ccc2c3c(c(=O)oc12)CCCC3	none (no result: Mtb hypoxia rep)
CO[C@H]1CC[C@H]2CCN(C)C(=O)C[C@H](c3ccccc3)CN(C)C(=O)c3cccc(C#N)c3OC[C@@H]1O2	none (no result: FBA Mtb inh, GDH-TPI counter, Mtb hypoxia rep, FadD28 binding)
Cc1ccc(C(=O)NC(=S)Nc2ccc(-c3ccc(CO)o3)cc2)cc1	none (no result: Mtb BioA inh)
CCN(CC)c1ccc(/C=N/NC(=O)c2ccc3nc[nH]c3c2)cc1	GDH-TPI counter 60, FadD28 binding 31 (no result: Mtb hypoxia rep)
O=C(O)c1ccc(N/N=C/c2ccc(OC(=O)c3cccc(Cl)c3)cc2)cc1	GDH-TPI counter 31.4 (no result: Mtb hypoxia rep)
O=c1[nH]ncc(N/N=C\c2cccnc2)c1Cl	GDH-TPI counter 42.6 (no result: Mtb hypoxia rep, Mtb BioA inh)
COc1ccc(C#Cc2c(-c3ccccc3)n(-c3ccccc3)c3ccc(CO)cc23)cc1	FBA Mtb inh 113, GDH-TPI counter 33
CCCc1sc(NN=Cc2ccccn2)nc1-c1ccc(Br)cc1	none (no result: FBA Mtb inh, GDH-TPI counter, Mtb BioA inh, FadD28 binding)
O=C(C(=O)c1ccc(O)c(O)c1)c1ccc(O)c(O)c1	GDH-TPI counter 78.4 (no result: Mtb BioA inh)
CCCNC(=O)N1C[C@H](C)[C@H](OC)CN(C)C(=O)c2cc(NS(C)(=O)=O)ccc2OC[C@H]1C	none (no result: FBA Mtb inh, GDH-TPI counter, Mtb hypoxia rep, FadD28 binding)
NC(=O)CC1NC(=O)CNC(=O)c2cc([N+](=O)[O-])cc(I)c2NCCC(C(N)=O)NC1=O (stereo not given)	none (no result: FBA Mtb inh, GDH-TPI counter, Mtb BioA inh, FadD28 binding)
CCCCCCCCCCCCCCCC[n+]1ccc(C(N)=O)cc1	FadD28 binding 22.5
C[C@@H]1CN([C@H](C)CO)C(=O)c2cc(NC(=O)CCC(F)(F)F)ccc2O[C@@H]1CN(C)Cc1ccc(Cl)c(Cl)c1	none (no result: FBA Mtb inh, GDH-TPI counter, Mtb hypoxia rep, FadD28 binding)
Cc1noc(C)c1C(=O)N(C)C[C@@H]1OCc2ccccc2-c2ccccc2C(=O)N([C@@H](C)CO)C[C@@H]1C	none (no result: FBA Mtb inh, GDH-TPI counter, Mtb hypoxia rep, FadD28 binding)
Cc1cccc(C)c1NC(=O)/C(C#N)=C/c1cccs1	GDH-TPI counter 42.2 (no result: Mtb hypoxia rep)
CCN(CC)c1ccc(C=NNC(=O)c2cc3ccccc3[nH]2)cc1	none (no result: FBA Mtb inh, GDH-TPI counter, Mtb BioA inh, FadD28 binding)
CCc1ccc(N=C2NC(=O)/C(=C/c3cc(Br)c(OCC(=O)O)c(OC)c3)S2)cc1	GDH-TPI counter 34 (no result: Mtb hypoxia rep)
COCCNC(=O)/C(C#N)=C/c1c(N2CCN(c3ccccc3)CC2)nc2ccccn2c1=O	none
Cc1cc(-c2nc3cc(F)ccc3s2)ccc1N	GDH-TPI counter 38 (no result: FBA Mtb inh, Mtb hypoxia rep, Mtb BioA inh)
Cc1ccc(S(=O)(=O)N[C@@H]2C=C[C@H](CC(=O)NCCCN(C)C)O[C@H]2CO)cc1	none (no result: FBA Mtb inh, GDH-TPI counter, Mtb hypoxia rep, FadD28 binding)
CC(C)NC(=O)N[C@@H]1C=C[C@H](CC(=O)NCCCN(C)C)O[C@H]1CO	none (no result: FBA Mtb inh, GDH-TPI counter, Mtb hypoxia rep, FadD28 binding)
CN(C)S(=O)(=O)c1ccc(NC(=O)c2cc3ccccc3o2)cc1	Mtb BioA inh 43.9
CN(C)CC(=O)Nc1ccc2c(c1)[C@@H]1C[C@H](CC(=O)N3CCOCC3)O[C@@H](CO)[C@@H]1O2	none (no result: FBA Mtb inh, GDH-TPI counter, Mtb hypoxia rep, FadD28 binding)
COC(=O)c1cnn(-c2ccc(F)cc2F)c1/C=N/NC(=S)NC(C)(C)C	GDH-TPI counter 36.0 (no result: Mtb hypoxia rep)
COc1ccc(OC)c(/C=N/NC(=O)c2ccc(=O)[nH]n2)c1	none (no result: Mtb hypoxia rep, Mtb BioA inh)
COc1ccc(C=CS(=O)(=O)NCc2ccccc2)cc1OC	none (no result: FBA Mtb inh, GDH-TPI counter, Mtb BioA inh, FadD28 binding)
CSc1cc(-c2ccc(Cl)cc2)[nH]c(=O)c1C#N	none (no result: Mtb BioA inh)
CCN(CC)c1ccc(C=NNC(=O)c2ccc3nc[nH]c3c2)cc1	none (no result: FBA Mtb inh, GDH-TPI counter, Mtb BioA inh, FadD28 binding)
Cc1c(C)n(C)c2ccc(C(=O)NCc3cccs3)cc12	FadD28 binding 12.2
O=C1CN=C(c2ccc(F)cc2)c2oc3ccccc3c2N1	none (no result: Mtb BioA inh)
COc1ncc(-c2cccc3nccn23)c(OC)n1	none (no result: Mtb hypoxia rep)
CCOc1ccc(C(=O)Nc2nnc(S(=O)(=O)N(C)Cc3ccco3)s2)cc1	GDH-TPI counter 39 (no result: Mtb hypoxia rep)
CN(C)c1ccc(/C=N/NC(=O)c2ccc3nc[nH]c3c2)cc1	GDH-TPI counter 56 (no result: Mtb hypoxia rep, Mtb BioA inh)
CCOC(=O)c1ccc(-c2ccc(CO)o2)cc1	FBA Mtb inh active (no result: Mtb BioA inh)
Cn1ccc2c(-c3ccc(C(=O)O)cc3)cc3c(c21)C1CCC3O1 (stereo not given)	FBA Mtb inh active (no result: GDH-TPI counter, Mtb hypoxia rep)
O=C(NC1CC2CCCC(C1)N2CC(=O)N1CCCc2ccccc21)C1CCCCC1 (stereo not given)	FBA Mtb inh 190.6
CCCCCCCC[n+]1cccc(C(=O)N(CC)CC)c1	none (no result: Mtb BioA inh)
CCC1OC23CCCCC2C(C#N)(C(=N)O3)C1(C#N)C#N (stereo not given)	FBA Mtb inh 58.3
COc1ccc(C=Cc2c(-c3ccccc3OC)sc3ccccc23)cc1OC	none (no result: FBA Mtb inh, GDH-TPI counter, Mtb BioA inh, FadD28 binding)
COc1ccc(C(C#N)N2CCCCC2)cc1OC (stereo not given)	none
COc1cc(OC)c(-c2sc(Nc3ccccc3)n[n+]2-c2ccc(F)cc2)cc1OC	GDH-TPI counter 38.0
N#Cc1c(C(F)(F)F)cc(-c2ccc(F)cc2)nc1SCC(=O)O	none (no result: Mtb BioA inh)
